Structures are written as SMILES. The whole screen tested about 290,000 compounds, of which about 11,000 (3.8%) were called active. This is one part of a sample in which actives are shown more often than they occur. Unmarked numbers belong to inactive results.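 Rule for the calls: active = mean replicate inhibition above about 79%, with every replicate also reaching it (limit read from the data); inconclusive = only one of the two criteria met; inactive = mean below limit and not every replicate reaching it.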

The source of these data is PubChem BioAssay AID485317 (Broad Institute, 2010).

The target in the assay is FAD-linked sulfhydryl oxidase ALR (Homo sapiens) (UniProt P55789). Nature of the assay: inhibitors of human ALR sulfhydryl oxidase, primary screen, biochemical, H2O2 detection, HRP-luminol luminescence, single point (AID 485317). To be noted: purified ALR, DTT oxidation, hits give high values, concentration not given here.
FAD-linked sulfhydryl oxidase ALR (Homo sapiens), sequence (P55789 whole entry, looked up): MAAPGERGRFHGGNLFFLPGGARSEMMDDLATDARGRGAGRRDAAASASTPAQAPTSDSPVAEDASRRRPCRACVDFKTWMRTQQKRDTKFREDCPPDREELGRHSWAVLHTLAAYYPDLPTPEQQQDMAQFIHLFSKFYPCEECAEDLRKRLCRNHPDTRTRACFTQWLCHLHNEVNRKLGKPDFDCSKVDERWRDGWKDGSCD
For `CC(C)C[C@H](NC(=O)N1CCn2c1nc1ccccc12)C(=O)NC1CC1`, the inhibition is -10.7%.

For `Cc1cccc(NC(=O)CN2C(=O)c3ccccc3C2=O)c1C`, the inhibition was 2.16%.

For `Oc1ccccc1N1CCN(C(=S)NCc2ccccc2)CC1`, the inhibition was 96.4% (active).

`COc1ccc(C2CC(c3cccs3)=NN2C(=O)CCC(=O)O)cc1OC` (stereo not drawn): the inhibition was 5.58%.

As for `COc1ccc(S(=O)(=O)N2CCN(CC(=O)NCC3(N4CCOCC4)CCCCC3)CC2)cc1`, the inhibition was -0.676%.

For the compound `CC(Oc1cccc(Cl)c1)C(=O)Nc1ccc(S(=O)(=O)Nc2ncccn2)cc1` (stereo not drawn), the inhibition is 7.5%.

For the compound `CCOC(=O)c1c(-c2ccc(C)cc2)csc1/N=C(\C)C1=C(O)c2ccccc2C1=O`, the inhibition was 1.75%.

As to `COc1ccc(Cc2nnc(SCC(=O)Nc3ccc(C)c(Cl)c3)[nH]c2=O)cc1`, the inhibition is -4.08%.

For the compound `Cc1cccc(C)c1Nc1nnc(SCC(=O)Nc2sccc2C#N)s1`, the inhibition was 14.7%.

For the compound `CN(C(=O)CN1C(=O)/C(=C/c2ccc(Cl)cc2)SC1=S)C1CCS(=O)(=O)C1` (stereo not drawn), the inhibition was -8.19%.

Take `Cc1ccc(CCC(=O)Nc2ncc(Cc3cc(Cl)ccc3Cl)s2)o1`: the inhibition was 53.6%.

`CN1CCN(CCC(=O)N/N=C/C=C2\N(C)c3ccccc3C2(C)C)CC1`: the inhibition is 99% (active).

For `CC(=O)C1=C(O)C(=O)N(c2ccc(Br)cc2)C1c1ccc([N+](=O)[O-])cc1` (stereo not drawn), the inhibition is 96.7% (active).

As to `O=C(/C=C/c1ccccc1)c1ccoc1`, the inhibition is 13.2%.

`CCN(C(=O)CSc1ncnc2sccc12)c1c(N)n(Cc2ccccc2)c(=O)[nH]c1=O`: the inhibition was -0.954%.

For the compound `Cc1ccsc1C(=O)NNC(=O)COc1ccc(Br)cc1`, the inhibition was -3.21%.

As to `COC(=O)[C@]1(C)CCC[C@@]2(C)C3CC[C@]4(OC(C)=O)C[C@@]3(CCC21)CC4=NO` (stereo partly drawn), the inhibition was -3.27%.

Consider `O=C(COC(=O)Cc1ccc([N+](=O)[O-])cc1)NC1CCCCCC1`, for which the inhibition was 3.75%.

As for `Cc1ccccc1OCC(=O)NNC(=O)c1ccc(-n2cncn2)c([N+](=O)[O-])c1`, the inhibition was -24.1%.

Consider `CCCCCCc1cc2cc(-c3nnc(-c4ccccc4)o3)c(=O)oc2cc1O`, for which the inhibition is 1.08%.

In the case of `COc1cccc(C(=O)CC(=O)C(=O)Nc2ccc([N+](=O)[O-])cc2C)c1`, the inhibition was 7.39%.

`Cc1csc2nc(O)c(C(=O)NCCN3CCOCC3)c(=O)n12`: the inhibition is 7.69%.

Regarding `O=C(COC(=O)Cc1ccccc1F)NNC(=O)c1ccc(Cl)cc1`, the inhibition is 0.881%.

As for `CCc1ccc(CN(C)C(=O)CCc2nnc(-c3ccc(-c4ccccc4)cc3)o2)nc1`, the inhibition is -6.23%.

Regarding `COc1ccc(C(=O)N2CCC(C(=O)Nc3ccc(C)cc3)CC2)cc1`, the inhibition is -30.7%.

For the compound `CC(OC(=O)c1ccc2noc(-c3ccccc3)c2c1)C(N)=O` (stereo not drawn), the inhibition is 2.68%.

Turning to `CN(Cc1ccc(F)cc1)C(=O)CN1C(=O)c2ccccc2S1(=O)=O`, the inhibition was 1.6%.

With `N#Cc1ccc(CN2CCN(CC(=O)Nc3ccccc3C(=O)NC3CC3)CC2)cc1`, the inhibition was -2.66%.

Consider `CCCCN(CC)CCCNC(=O)CS(=O)(=O)Cc1nc(-c2cccc(OC)c2)oc1C`, for which the inhibition is 98.8% (active).

Turning to `O=S(=O)(Nc1ccc2cn[nH]c2c1)c1ccccc1`, the inhibition is -80.8%.

In the case of `O=C(CCOc1ccccc1)NCc1ccccc1`, the inhibition was -6.56%.

In the case of `COc1ccc(C(=O)NC(=S)NC2CCCCC2)cc1`, the inhibition is 3.44%.

Consider `Cc1cc(Br)ccc1NC(=O)CN(C)C(=O)CN1C(=O)NC2(CCCC2)C1=O`, for which the inhibition is -8.04%.

With `COc1ccc2c(c1)O/C(=C\c1ccccc1O)C2=O`, the inhibition was 0.703%.

On to `N#Cc1cc([N+](=O)[O-])ccc1NC(=O)COC(=O)c1cnccn1`, for which the inhibition is -7.67%.

Turning to `Cc1c(C(=O)NNC(=O)c2ccncc2)oc2ccccc12`, the inhibition was 2.8%.

For the compound `O=C(NNC(=O)c1ccco1)Nc1ccccc1`, the inhibition was 39.9%.

With `O=C(COC(=O)c1ccc([N+](=O)[O-])o1)NC12CC3CC(CC(C3)C1)C2`, the inhibition was -29.8%.

Take `Cc1ccccc1-c1cc(C(=O)NCC2CC2)n(CC2CC(c3cccnc3)=NO2)n1` (stereo not drawn): the inhibition was 10.4%.

In the case of `CCN(CCCNC(=O)c1ccc2c(c1)NC(=O)CN2C)c1cccc(C)c1`, the inhibition was 94.3% (active).

For `CCCCCCNC(=O)CSc1nccn1Cc1ccccc1`, the inhibition was -0.072%.

In the case of `CCC(CO)Oc1cc(NC(=O)c2ccc(Cl)cc2)c2ncn(C(C)C)c2c1` (stereo not drawn), the inhibition was -2.2%.

Turning to `Cc1c(NC(=O)CSCc2ccccc2)cccc1C(=O)O`, the inhibition is -23.6%.

On to `CCOc1ccc(C(=O)NCC(=O)N2CCCCCCC2)cc1OCC`, for which the inhibition is -5.97%.

Consider `CC(C(=O)N(C)CC(=O)Nc1ccccc1C(F)(F)F)N1C(=O)c2ccccc2C1=O` (stereo not drawn), for which the inhibition was -4.96%.

`O=S(=O)(c1ccccc1)N(CC(O)CN1CCCCC1)c1ccccc1` (stereo not drawn): the inhibition was -3.01%.

On to `CC(C)CC(CC(C)C)=NNC(=O)c1ccc(CSc2nncn2C)cc1`, for which the inhibition was 98.2% (active).

With `CCN1C(=O)[C@H]2[C@@H](c3ccc(-c4ccc(OC)cc4)cc3)N[C@@](Cc3ccccc3)(C(=O)OC)[C@H]2C1=O`, the inhibition is 3.62%.

For `CN(C)N=Nc1ccc2nc[nH]c2c1`, the inhibition is 92.1% (active).

In the case of `CN(CC(=O)NC1CCCCC1)S(=O)(=O)c1cccc2cccnc12`, the inhibition is 89.5% (active).

With `O=C(CCNC(=O)c1ccc(Br)cc1)Nc1cccc(S(=O)(=O)N2CCCCC2)c1`, the inhibition was -14.1%.

For `COc1ccccc1CNC(=O)c1ccc(Cl)c(S(=O)(=O)N2CCCC2)c1`, the inhibition is -3.23%.

Regarding `O=[N+]([O-])c1ccc(N2CCN(CC(O)COc3ccccc3)CC2)cc1` (stereo not drawn), the inhibition is 6.12%.

For the compound `Cc1cccc(N2C(=O)SC(N(CC(=O)O)c3cccc(C)c3)C2=O)c1` (stereo not drawn), the inhibition was 98.6% (active).

For `C=CCOc1ccc(/C=N/NC(=O)C(C)Sc2ccccn2)cc1OCC` (stereo not drawn), the inhibition was -4.04%.

Regarding `COC(=O)Cc1ccc(OC(=O)C2CCN(S(=O)(=O)c3ccc(OC)c(OC)c3)CC2)cc1`, the inhibition is -4.72%.

On to `CCN(CC)CCn1c2c(c(SCC(=O)Nc3nc4ccccc4s3)nc1=O)CCCC2`, for which the inhibition is 98.7% (active).

As for `CC(C)(C)c1nnc(N/N=C/c2ccc(O)cc2)n(N)c1=O`, the inhibition is 98.8% (active).

`Cc1nnc(SCC(=O)N2CCOCC2)[nH]c1=O`: the inhibition is 3.8%.

Consider `CCN(CC(=O)Nc1ccccc1C(F)(F)F)C(=O)CSCc1c(C)noc1C`, for which the inhibition is 6.19%.

As for `S=c1[nH]nc(-c2ccco2)n1/N=C/c1ccc(Br)s1`, the inhibition was 68.5%.

`CCOc1cc(/C=C2\SC(N3CCCC(C)C3)=NC2=O)ccc1O` (stereo not drawn): the inhibition was 98% (active).

Take `COCCNc1nnc(SCC(=O)NNC(=O)c2ccco2)s1`: the inhibition was -2.35%.

As for `COc1ccc(NC(=O)CN(C)C(=O)c2ccc(NC3CC3)c([N+](=O)[O-])c2)cc1`, the inhibition was 9.73%.

Regarding `COc1ccc(N2CCN(C(=O)CNC(=O)c3ccc(Br)o3)CC2)cc1`, the inhibition is 94% (active).

Regarding `Cc1cccc(C(C)C)c1NC(=O)COC(=O)C1CC(=O)N(Cc2ccccc2)C1` (stereo not drawn), the inhibition is -1.43%.

Consider `O=C(CSCc1ccc([N+](=O)[O-])cc1)Nc1cccc(C(=O)Nc2ccccc2C(=O)O)c1`, for which the inhibition was 99% (active).

Take `Cc1ccccc1C(=O)NCC(c1ccco1)N1CCc2ccccc21` (stereo not drawn): the inhibition was 27%.

As for `O=C(CCl)NNc1nc(-c2ccccc2)c2cc(Cl)ccc2n1`, the inhibition is 58.6%.

With `CCN(/N=C/c1ccccc1)c1cc(=O)n(C)c(=O)[nH]1`, the inhibition is -9.29%.

Turning to `O=C(O)c1ccc2c(c1)C(=O)N(c1ccc(/C=C/C(=O)c3ccccc3)cc1)C2=O`, the inhibition was 50.4%.

As for `COc1ccc2[nH]c(C(=O)N3CCN(C)CC3)c(C)c2c1`, the inhibition was -19.3%.

Regarding `CC(OC(=O)/C=C/c1ccccc1)C(=O)Nc1ccc(C(N)=O)cc1` (stereo not drawn), the inhibition is -4.35%.

On to `COc1cccc(C(=O)Nc2ccc(N3CCCC3)cc2)c1`, for which the inhibition was 100% (active).

Take `COCCn1c(C)cc(C(=O)CSc2nnc(C3CC3)n2C2CC2)c1C`: the inhibition was 13.1%.

`COc1ccccc1C(c1nnnn1CC1CCCO1)N1CCN(c2ccccc2)CC1` (stereo not drawn): the inhibition is 90.9% (active).

Turning to `CC(C)(C)OC(=O)C[C@@H]1C/C=C\C[C@@H](CC(=O)N[C@@H](CO)Cc2ccccc2)C(=O)N2CCC[C@H]2COC1=O`, the inhibition was -8.71%.

With `CC1CCCN(C(=O)CN2C(=O)c3ccccc3S2(=O)=O)C1` (stereo not drawn), the inhibition is -1.06%.

Consider `COc1cc(C(C)=O)ccc1OC(C)C(=O)Nc1ccc(S(=O)(=O)N2CCCC2)cc1` (stereo not drawn), for which the inhibition is -9.52%.

With `CN(CC(=O)Nc1c(Cl)cccc1Cl)C(=O)CC1OC(=O)c2ccccc21` (stereo not drawn), the inhibition is 1.28%.

In the case of `Cc1ccc(NC(=O)COc2coc(CN3CCc4ccccc4C3)cc2=O)cc1Cl`, the inhibition was -8.1%.

Turning to `COc1ccc2cc(C3=CC(=O)C[C@H](c4ccc5c(c4)OCO5)C3)ccc2c1`, the inhibition is 0.243%.

As for `COc1cc(/C=C/C(=O)OCC(=O)c2ccccc2)cc(OC)c1OC`, the inhibition is 3.07%.

Regarding `Cc1ccc(NCc2n[nH]c(=S)n2-c2ccccc2)cc1Cl`, the inhibition was 88.3% (active).

On to `COc1ccc(C(=O)O)cc1S(=O)(=O)NC1CCN(Cc2ccccc2)CC1`, for which the inhibition was -0.811%.

On to `O=C(O)/C=C/C(=O)Nc1ccc(F)cc1F`, for which the inhibition is 5.9%.

In the case of `Cc1cccc(N2C(=O)SC(SC(=Nc3ccccc3)Nc3ccccc3)C2=O)c1` (stereo not drawn), the inhibition is 0.802%.

As to `COC(=O)c1ccc(/C=C/c2c(-c3ccc(OC)cc3)sc3ccccc23)cc1`, the inhibition was 2.88%.

One may read the inhibition as the relative decrease from the control value, in per cent.
